A short description of assay [1]: qHTS of pediatric cancer cell lines to identify multiple opportunities for drug repurposing: Confirmatory screen for BT-12 cells (AID 1347112). Also: potency is read from the fitted curve at half-maximal effect.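 Also: viability read after 48 h of compound exposure; nearly all actives have a fitted effect of over 55% in size.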 Summed up: (§1)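 Cells (500-1,000/well) rested 5 h, then received compounds for 48 h; metabolically active cells were measured by CellTiter-Glo luminescence. Final concentrations spanned up to 46 µM (MIPE, 11-point) or 0.59 nM-46 µM (NPC, 8-point) in primary screens, 11-point in follow-ups.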

Assay [2] can be described thus: qHTS of pediatric cancer cell lines to identify multiple opportunities for drug repurposing: Confirmatory screen for BT-37 cells (AID 1347117). Also: nearly all actives have a fitted effect of over 55% in size. Also: potency is read from the fitted curve at half-maximal effect. To be noted: BT-37 pediatric cancer cells, viability; activity change, negative = cytotoxic: at 45.9 µM (top of the series). Summed up: as §1
Assay [3] is described as follows: qHTS of pediatric cancer cell lines to identify multiple opportunities for drug repurposing: Confirmatory screen for TC32 cells (AID 1347118).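 Also: potency is read from the fitted curve at half-maximal effect; cells exposed to compound for 48 h before the read; nearly all actives have a fitted effect of over 65% in size.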 The gist of the method: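 Measured quantity: luminescence from CellTiter-Glo, reflecting metabolically active TC32 cells following 48 h of compound. Curves came straight from multi-point titrations, with 8 or 11 points in primary and 11 in confirmatory screening.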
In general terms: qHTS replaces the single test concentration by a dilution series.

Assay [4] is described as follows: qHTS of pediatric cancer cell lines to identify multiple opportunities for drug repurposing: Confirmatory screen for MG 63 (6-TG R) cells (AID 1347119). Also: nearly all actives have a fitted effect of over 55% in size. Also: potency is read from the fitted curve at half-maximal effect. Summed up:
as §1

The nature of assay [5]: qHTS of pediatric cancer cell lines to identify multiple opportunities for drug repurposing: Confirmatory screen for control Hh wild type fibroblast cells (AID 1347121). Also: nearly all actives have a fitted effect of over 70% in size. Summed up: as §1
Assay [6] in a line: qHTS of pediatric cancer cell lines to identify multiple opportunities for drug repurposing: Confirmatory screen for RD cells (AID 1347124).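 Also: cells exposed to compound for 48 h before viability readout; nearly all actives have a fitted effect of over 65% in size.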 Also: potency is read from the fitted curve at half-maximal effect. Summed up:
as §1

A short description of assay [7]: qHTS of pediatric cancer cell lines to identify multiple opportunities for drug repurposing: Confirmatory screen for Rh18 cells (AID 1347125). Also: nearly all actives have a fitted effect of over 55% in size. Also: potency is read from the fitted curve at half-maximal effect. Summed up:
as §1

A short description of assay [8]: qHTS of pediatric cancer cell lines to identify multiple opportunities for drug repurposing: Confirmatory screen for OHS-50 cells (AID 1347128). Also: potency is read from the fitted curve at half-maximal effect. Summed up:
as §1

The nature of assay [9]: qHTS of pediatric cancer cell lines to identify multiple opportunities for drug repurposing: Confirmatory screen for SK-N-SH cells (AID 1347129).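 Also: cells exposed to compound for 48 h before viability read; nearly all actives have a fitted effect of over 60% in size.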 Also: potency is read from the fitted curve at half-maximal effect. Summed up:
as §1

Assay [10] in a line: qHTS of pediatric cancer cell lines to identify multiple opportunities for drug repurposing: Confirmatory screen for U-2 OS cells (AID 1347122). Also: nearly all actives have a fitted effect of over 65% in size. Also: potency is read from the fitted curve at half-maximal effect. The gist of the method: as §1
Assay [11] can be described thus: qHTS of pediatric cancer cell lines to identify multiple opportunities for drug repurposing: Confirmatory screen for NB-EBc1 cells (AID 1347115).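 Also: cells exposed to compound for 48 h before the viability read; nearly all actives have a fitted effect of over 45% in size.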 The gist of the method:
as §1

Assay [12] is described as follows: qHTS of pediatric cancer cell lines to identify multiple opportunities for drug repurposing: Confirmatory screen for SJ-GBM2 cells (AID 1347116). Also: nearly all actives have a fitted effect of over 60% in size. Also: potency is read from the fitted curve at half-maximal effect. The gist of the method:
(§2)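 Viability measured as metabolically active cells via CellTiter-Glo luminescence following 48 hours of compound exposure, 11-point dilutions in confirmatory testing. 500-1,000 cells/well plated 5 hours before dosing; controls were DMSO and 2.3 µM bortezomib.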

Assay [13] can be described thus: qHTS of pediatric cancer cell lines to identify multiple opportunities for drug repurposing: Confirmatory screen for Rh30 cells (AID 1347126). Also: nearly all actives have a fitted effect of over 55% in size. Also: potency is read from the fitted curve at half-maximal effect. Summed up:
as §1

Assay [14] is described as follows: qHTS of pediatric cancer cell lines to identify multiple opportunities for drug repurposing: Confirmatory screen for Saos-2 cells (AID 1347127). Also: nearly all actives have a fitted effect of over 60% in size. Also: potency is read from the fitted curve at half-maximal effect. Summed up:
as §1

Assay [15] is described as follows: qHTS of pediatric cancer cell lines to identify multiple opportunities for drug repurposing: Confirmatory screen for DAOY cells (AID 1347114). Also: nearly all actives have a fitted effect of over 65% in size. Also: potency is read from the fitted curve at half-maximal effect. The gist of the method: as §2
A short description of assay [16]: qHTS of pediatric cancer cell lines to identify multiple opportunities for drug repurposing: Confirmatory screen for Rh41 cells (AID 1347123).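 Also: 48 h compound exposure; nearly all actives have a fitted effect of over 60% in size.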 Also: potency is read from the fitted curve at half-maximal effect. The gist of the method:
as §1

A short description of assay [17]: qHTS of pediatric cancer cell lines to identify multiple opportunities for drug repurposing: Confirmatory screen for LAN-5 cells (AID 1347113). The gist of the method:
as §1

Results filed as inconclusive are left out. Calls of active or inactive are those of the source. Calls follow the shape of the dose curve; as a rule, active = well fitted curve in the direction sought with a large enough effect; inconclusive = small, poorly fitted or top-dose-only effect, or another doubt; inactive = no such curve, though single readings can be large; an effect the other way counts as inactive or inconclusive.

For 14 molecules, Potency results are on record in PubChem BioAssay (NCATS).

Regarding `COc1cc(C[C@@H](CO)[C@H](CO)Cc2ccc(O)c(OC)c2)ccc1O`, the Potency result in [1], in [2], in assay [4], in [5], in assay [7] and in [8] was “inactive” throughout. Further, the Potency result in assay [9] was “inactive”. The Potency is 9.27 µM (active) in assay [3] and 16.5 µM (active) in [6].
With `CC(=O)N1CCN(c2ccc(OCc3nn(C)c(C)c3-c3cccc4c(CCCOc5cccc6ccccc56)c(C(=O)O)n(Cc5cccnc5)c34)cc2)CC1`, the Potency entry in assay [1], in [2], in [4], in [5], in [10] and in assay [6] was “inactive” in each case. Besides, the Potency result in assay [7], in assay [8] and in [9] was “inactive” each time.
As to `C=Cc1c(C)c2cc3nc(cc4[nH]c(cc5nc(cc1[nH]2)C(C)=C5CCC(=O)O)c(CCC(=O)OC)c4C)[C@@]1(C)C3=CC=C(C(=O)OC)[C@H]1C(=O)OC`, the Potency entry in assay [1], in [11], in [12], in assay [5], in [10] and in [7] was “inactive” throughout. The Potency result in assay [13], in assay [14], in assay [8] and in assay [9] was “inactive” throughout.
On to `CCc1cnn2c(NCc3ccc[n+]([O-])c3)cc(N3CCCC[C@@H]3CCO)nc12`, for which the Potency result in assay [1], in assay [15], in [5], in [10], in [16] and in [6] was “inactive” in each case. Further, the Potency result in [14] and in assay [9] was “inactive” each time.
In the case of `NC(=O)Nc1sc(-c2ccc(F)cc2)cc1C(N)=O`, the Potency result in assay [1], in assay [15], in [12] and in [5] was “inactive” in each case. Also, the Potency in assay [3] is 5.22 µM (active); in assay [4], 11.7 µM (active); in assay [10] it was 14.7 µM (active); in assay [9], 14.8 µM (active).
As to `C[C@@]12C(=O)OC(=O)[C@@]1(C)C1CCC2O1`, the Potency in assay [1] is 8.27 µM (active); in assay [15], 2.61 µM (active); in assay [12], 6.57 µM (active); in assay [2], 2.08 µM (active); in assay [3], 3.69 µM (active); in assay [4], 1.47 µM (active). In addition, the Potency in assay [10] was 1.85 µM (active); in assay [16] it was 1.85 µM (active); in assay [6], 4.14 µM (active); in assay [7], 2.93 µM (active); in assay [14], 2.61 µM (active); in [8] it was 4.65 µM (active). The Potency in assay [9] is 5.9 µM (active).
As for `COc1cc([C@@H]2c3cc4c(cc3[C@@H](O[C@@H]3O[C@@H]5CO[C@@H](c6cccs6)O[C@@H]5[C@H](O)[C@@H]3O)[C@H]3COC(=O)[C@H]23)OCO4)cc(OC)c1O`, the Potency in assay [1] is 3.69 µM (active); in [15], 5.22 µM (active); in assay [2] it was 0.261 µM (active); in assay [3] it was 0.131 µM (active); in [10], 2.33 µM (active); in assay [16], 0.585 µM (active). The Potency was 1.31 µM (active) in [7], 1.31 µM (active) in assay [13] and 3.32 µM (active) in [9]. Further, the Potency result in assay [5] and in assay [14] was “inactive” in each case.
Regarding `COc1cccc2c1C(=O)c1c(O)c3c(c(O)c1C2=O)C[C@@](O)(C(=O)CO)C[C@@H]3O[C@H]1C[C@H](N)[C@H](OC2CCCCO2)[C@H](C)O1` (stereo not given in full), the Potency in [1] was 10.4 µM (active); in assay [17], 1.17 µM (active); in assay [2], 0.928 µM (active); in [3], 0.465 µM (active); in assay [4] it was 1.47 µM (active); in [16], 2.93 µM (active). Moreover, the Potency is 18.5 µM (active) in assay [7], 14.7 µM (active) in assay [8] and 4.69 µM (active) in assay [9]. The Potency result in [13] was “inactive”.
Turning to `C=CC(=O)N1CCc2ccc(-n3c(=O)ccc4cnc5ccc(-c6cnn(C)c6)cc5c43)cc21`, the Potency is 2.93 µM (active) in assay [17]; 9.27 µM (active) in assay [15]; 9.27 µM (active) in [12]; 4.65 µM (active) in [2]; 5.22 µM (active) in assay [3]; 5.22 µM (active) in assay [10]. In addition, the Potency in assay [16] was 8.27 µM (active); in [6] it was 10.4 µM (active); in assay [13], 5.22 µM (active); in [14], 5.22 µM (active); in [8], 7.37 µM (active); in assay [9] it was 5.9 µM (active). In addition, in [7], the Potency result is “inactive”.
Take `C[N+](C)([O-])CCNc1ccc(NCC[N+](C)(C)[O-])c2c1C(=O)c1c(O)ccc(O)c1C2=O`: the Potency result in assay [1], in [4], in [5], in assay [10], in assay [7] and in assay [9] was “inactive” in each case. The Potency in assay [3] was 4.14 µM (active); in assay [16], 18.5 µM (active).
As for `N#Cc1c(NC(=O)c2cccc3ccccc23)sc2c1CCCC2`, the Potency in [1] was 2.33 µM (active); in [2], 0.827 µM (active); in assay [3], 0.233 µM (active); in assay [4] it was 0.329 µM (active); in [10], 0.657 µM (active); in assay [14], 0.261 µM (active). For the same molecule, the Potency result in assay [5], in assay [7] and in assay [13] was “inactive” each time.
With `Cc1ncc(-c2ccnc(Nc3ccc(S(C)(=O)=O)cc3)n2)n1C(C)C`, the Potency in assay [1] is 3.29 µM (active); in [15], 13.1 µM (active); in [12], 2.61 µM (active); in assay [2], 3.29 µM (active); in assay [3] it was 4.65 µM (active); in [10], 3.29 µM (active). For the same molecule, the Potency in [16] was 2.93 µM (active); in [6], 5.22 µM (active); in [14] it was 3.69 µM (active); in [8] it was 3.29 µM (active); in assay [9], 4.18 µM (active). Also, the Potency entry in assay [4] and in assay [5] was “inactive” in each case.
For the molecule `COC(=O)C1C2CC3c4[nH]c5cc(OC)ccc5c4CCN3CC2CC(OC(=O)c2cc(OC)c(OC)c(OC)c2)C1OC` (stereo not given), the Potency in assay [1] was 2.61 µM (active); in assay [17], 14.7 µM (active); in assay [2], 1.47 µM (active); in assay [10], 20.8 µM (active); in assay [16] it was 11.7 µM (active); in [7], 16.5 µM (active). Moreover, in assay [14], the Potency was 5.85 µM (active). The Potency entry in assay [5] was “inactive”.
Regarding `O=C(NCc1ccccc1)[C@H](Cc1ccccc1)NC(=O)[C@@H]1O[C@@H]1C(=O)NCCc1ccc(O)cc1`, the Potency entry in assay [1], in [12], in assay [5], in assay [10], in assay [6] and in assay [7] was “inactive” throughout. Further, the Potency result in assay [13], in assay [14], in assay [8] and in [9] was “inactive” each time. The Potency in assay [3] is 0.165 µM (active).
